Screening results deposited in PubChem BioAssay by National Center for Advancing Translational Sciences (NCATS).
A selection: hits, their analogues and other compounds. The true share with any hit is near 5.7%.
HepG2 tox-1 – HepG2 cytotoxicity, counter-screen for TGF-b inhibitors; AID 588856; hit rate 0.76% among 410,000; HepG2 CAGA-GFP viability, ATP luminescence, 18 h; Potency, µM (top dose mostly 46.1 µM), inactives show at the top dose activity change, negative = cytotoxicity, most hits filed as cytotoxic; note: potency is the fitted concentration of half-maximal effect
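HepG2 CAGA-GFP cells (1000/well, DMEM with 1% FBS) received compound, then TGF-beta at 500 pg/mL final, and were incubated 18 hours at 37 degrees C. Viability was read by CellTiter-Glo luminescence. Media-only wells were set as complete cell-killing and DMSO as no toxicity.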
TGFb inhibitor – TGF-b pathway inhibition; HepG2 CAGA-GFP TGF-b/SMAD3 reporter, GFP fluorescence, 18 h; TGF-beta stimulated, 500 pg/mL final; hit rate 1.2% among 410,000; Potency, µM (top dose mostly 46.1 µM), for the others: top-dose activity, negative = inhibition, most hits filed as inhibitors; AID 588855; note: potency is the fitted concentration of half-maximal effect; % is set by controls: 0 for no effect and ±100 for the full control effect; nearly all actives have a fitted effect of over 65% in size
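HEPG2 CAGA-GFP cells (1000/well, DMEM with 1% FBS) were pre-incubated 2 h at 37 degrees C, given compound by pin tool, then stimulated with TGF-beta at 500 pg/mL final for 18 h before per-cell GFP fluorescence imaging.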
S2 tox – reduces viability in counter-screen for ATXN expression inhibitors; S2 cells (HEK-293 line with an ATXN2-luciferase reporter) viability, CellTiter-Fluor protease fluorescence, 24 h; Potency, µM (highest dose often 56.7 µM), usual class: cytotoxic; hit rate 0.49% among 400,000; note: potency is the fitted concentration of half-maximal effect; nearly all actives have a fitted effect of over 40% in size
IL1B secr inh – blocks inflammasome-driven IL-1 beta release. THP-1 LPS/ATP IL-1B secretion, AlphaLISA, 16 h; hits give low values. activity change, % at 57.5 µM. hit rate 4.7% among 360,000. AID 743279; in the data active = activity change below about -50%; inconclusive = mostly about -30% to -49%; note: % is set by controls: 0 for no effect and ±100 for the full control effect
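THP-1 cells pretreated 1 hr with compounds (up to 57.5 uM final), then stimulated with LPS (250 ng/mL final) plus ATP (1.25 mM final); secreted IL-1B measured by AlphaLISA after 16 hr, decreased signal indicating inhibition.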
ATXN2 expr inh – ATXN2 expression inhibition; HEK-293 ATXN2-luciferase reporter, luminescence, 24 h; Potency, µM (top dose mostly 57 µM), without a hit: at the highest dose activity change, negative = inhibition, actives largely listed as inhibitors; hit rate 0.72% among 360,000; note: potency is the fitted concentration of half-maximal effect; % is set by controls: 0 for no effect and ±100 for the full control effect; nearly all actives have a fitted effect of over 55% in size
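ATXN2-luciferase reporter cells (luciferase flanked by upstream and downstream ATXN2 gene portions) were treated 24 h at 37 °C with compounds at up to 57 uM. SteadyGlo luminescence gave expression; GF-AFC fluorescence gave viability.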
TGFb CAGA inh – confirmation of TGF-b signaling inhibitors in HepG2 reporter cells; hit rate 63% among 1,600; Potency, µM (series often up to 46.1 µM), for the others: at the top dose activity, negative = inhibition, hits mostly inhibitors; shares compounds with TGFb inhibitor; HepG2 CAGA-GFP TGF-b reporter, GFP fluorescence, 18 h; cells stimulated with TGF-beta, 500 pg/mL; note: potency is the fitted concentration of half-maximal effect; % is set by controls: 0 for no effect and ±100 for the full control effect; nearly all actives have a fitted effect of over 65% in size
HepG2 tox-2 – counter-screen for TGF-b inhibitors: cytotoxicity in HepG2 cells; AID 720535; HepG2 CAGA-GFP viability, ATP luminescence, 18 h; cells stimulated with TGF-beta, 500 pg/mL; Potency, µM (doses to about 46.1 µM), without a hit: at the highest dose activity, negative = cytotoxicity, usual class: inhibitors; hit rate 27% among 1,600; shares compounds with TGFb inhibitor; note: potency is the fitted concentration of half-maximal effect; % is set by controls: 0 for no effect and ±100 for the full control effect; nearly all actives have a fitted effect of over 70% in size
TGFb CCL64 inh – blocks TGF-b signaling in CCL64 reporter cells; CCL64 CAGA-GFP reporter, TGF-b stimulated, GFP fluorescence, 18 h; shares compounds with TGFb inhibitor; Potency, µM (doses to about 46.1 µM), for inactives: at the highest dose activity, negative = inhibition, hits mostly inhibitors; hit rate 41% among 1,600; note: potency is the fitted concentration of half-maximal effect; nearly all actives have a fitted effect of over 65% in size
TGFb COP inh – TGF-b inhibition validated with COP promoter. HepG2 COP-GFP TGF-b reporter, GFP fluorescence, 18 h; cells stimulated by added recombinant TGF-beta. Potency, µM (doses to about 46.1 µM), without a hit: at the top dose activity, negative = inhibition, hits mostly inhibitors. hit rate 3% among 1,600. shares compounds with TGFb inhibitor. AID 720537; note: potency is the fitted concentration of half-maximal effect; nearly all actives have a fitted effect of over 70% in size
* hit, by the source's call; i = inactive; u = inconclusive; x = no result shown. Unless noted, calls come from the whole dose curve; as a rule, active = well fitted curve in the direction sought with a large enough effect; inconclusive = small, poorly fitted or top-dose-only effect, or another doubt; inactive = no such curve, though single readings can be large; an effect the other way counts as inactive or inconclusive.

SMILES	HepG2 tox-1	TGFb inhibitor	S2 tox	IL1B secr inh	ATXN2 expr inh	TGFb CAGA inh	HepG2 tox-2	TGFb CCL64 inh	TGFb COP inh
CC1=C(c2ccc(C)c(C)c2)S(=O)(=O)N=C1N1CCC(C(=O)N2CCC(C)CC2)CC1	-8.3%	u	i	x	7.8%	x	x	x	x
COc1ccccc1C(CNC(=S)NCc1ccccc1)N1CCCC1 (centres undefined)	-13.8%	6.5%	i	-4.9	-13.2%	x	x	x	x
CCc1ccc(C(=O)C[N+]2(C)CCOCC2)cc1	-17.8%	14.6%	x	x	x	x	x	x	x
COC(=O)C1=CN(C)C=C(C(=O)OC)C1c1ccc(O)c(OC)c1	6.7%	12.8%	i	0.2	11.2%	x	x	x	x
COc1ccc(C(=O)c2cn(CC(=O)Nc3ccc4c(c3)OCCO4)c3ccc(OC)cc3c2=O)cc1	2.0%	1.5%	u	x	-3.5%	x	x	x	x
COc1ccccc1C(=O)Nc1ccncc1	5.1%	-5.8%	i	u	3.1%	x	x	x	x
C/C(=N\NC(=O)c1ccccc1OCCOc1ccccc1)c1ccccc1F	-19.3%	20µM*	u	-65.0*	-12.8%	u	u	u	56.5%
COc1ccccc1-n1cc([C@@H]2C[C@H]3CN(c4ccccc4)C(=O)[C@]34CCCN24)cn1	0.0%	5.01µM*	u	-78.4*	u	0.731µM*	u	5.17µM*	26.7%
COc1cc(NS(=O)(=O)c2ccc(-c3cc(C)no3)cc2)cc(OC)c1	-31.3%	u	x	x	x	x	x	x	x
CCCCCCOc1ccc(N2C(=O)CC(N(CCc3ccc(S(N)(=O)=O)cc3)C(C)=O)C2=O)cc1 (centres undefined)	-6.1%	u	i	0.0	-28.1%	u	-15.6%	0.2%	11.4%
COc1ccc(NC(=O)Nc2cccc3c2O[C@H](CN(C)C(=O)Nc2ccc(C(F)(F)F)cc2)[C@@H](C)CN([C@H](C)CO)C3=O)cc1	-4.8%	u	u	-16.7	0.0%	x	x	x	x
CC(C)NC(=O)CSc1nc2ccccc2c(=O)n1Cc1ccc(C(=O)NC(C)C)cc1	-10.1%	-0.8%	i	x	5.5%	x	x	x	x
O=[N+]([O-])c1ccc(C[n+]2cc(-c3ccccc3)n3c2CCCCC3)cc1	16.9%	22.6%	u	-7.3	0.3%	x	x	x	x
COC(=O)c1[nH]c2ccc(Cl)cc2c1NC(=O)CCN1CCN(C2CCCCC2)CC1	-38.9%	-18.8%	u	-20.3	-11.5%	x	x	x	x
Cc1ccc(CCNC(=O)c2ccc(CSCc3ccccc3C)o2)cc1	-29.7%	u	x	x	x	x	x	x	x
CCOC(=O)c1c(C)[nH]c(C(=O)N/N=C/c2ccc(Br)cc2)c1C	0.5%	1.41µM*	u	13.9	-34.1%	0.92µM*	-9.2%	u	-17.6%
CN(C)S(=O)(=O)N1CCc2ccc(NC(=O)c3ccc(C(F)(F)F)cc3)cc2C1	-38.3%	u	i	u	-8.8%	-0.3%	u	-24.2%	0.8%
COC(=O)CCS(=O)(=O)c1nc(-c2ccccc2)cc(C(F)(F)F)n1	14.1µM*	5.01µM*	x	-105.1*	u	4.61µM*	14.6µM*	2.06µM*	u
CCOc1ccccc1-n1nnc(-c2nsc(NC(=O)c3ccc(C)cc3)n2)c1C	-42.0%	u	x	x	x	x	x	x	x
Cc1cc(OCc2cc(C(=O)NC(C)c3cnn(C)c3)no2)cc(C)c1Cl (centres undefined)	-27.1%	-10.6%	u	-9.4	x	x	x	x	x
COc1cc(NC(=O)C2CCN(C(=O)c3sc4nc[nH]c(=O)c4c3C)CC2)cc(OC)c1OC	-7.4%	u	x	x	x	x	x	x	x
Cc1ccccc1C(=O)c1c[nH]c(C(=O)N2CCN(c3ccccc3F)CC2)c1	15.3%	u	i	-66.2*	-3.4%	13µM*	-19.0%	u	2.8%
CCOC(=O)c1nc2sc(C)c(C)c2c(=O)[nH]1	-6.4%	-0.2%	i	6.7	-3.3%	x	x	x	x
CC1=C(C(=O)N(C(C)C)C(C)C)CC(CC(=O)NCCc2ccccn2)C(=O)N1Cc1ccc(C(C)(C)C)cc1 (centres undefined)	-67.5%	8.91µM*	u	-23.5	-20.2%	-20.8%	-12.8%	u	10.8%
COc1ccccc1CNS(=O)(=O)c1ccc2c(c1)CC(C)N2C(=O)C1CCC1 (centres undefined)	-14.9%	14.1µM*	i	13.0	-17.8%	18.4µM*	-19.0%	-23.5%	13.3%
SMILES	HepG2 tox-1	TGFb inhibitor	S2 tox	IL1B secr inh	ATXN2 expr inh	TGFb CAGA inh	HepG2 tox-2	TGFb CCL64 inh	TGFb COP inh
O=[N+]([O-])c1cccnc1N1CCC(c2cc(-c3ccc(Cl)cc3Cl)n[nH]2)CC1	-96.4%	-14.9%	i	0.0	u	x	x	x	x
COc1ccc(S(=O)(=O)N2CCCCCC2)cc1C(=O)N(C)Cc1ccc(Cl)cc1Cl	0.3%	15.8µM*	u	-56.1*	u	18.4µM*	-19.5%	u	31.3%
Cc1ccnc(Nc2nc(-c3sc(C)nc3C)cs2)c1	3.16µM*	6.31µM*	u	-100.3*	-23.9%	9.2µM*	7.31µM*	u	-3.9%
COC(=O)C1CCC(=O)N1C(c1ccc(OC)cc1)c1cc(OC)c(OC)c(OC)c1 (centres undefined)	2.2%	2µM*	u	26.3	4.2%	u	-2.1%	5.8µM*	u
COc1ccc(/C=C2/CCCC(CN(C)C)C2=O)cc1 (centres undefined)	-32.8%	6.31µM*	x	-72.1*	u	2.59µM*	7.31µM*	4.11µM*	u
Cc1ccc(OCC(=O)N/N=C\c2cn(Cc3ccccc3)c3ccccc23)cc1C	-7.4%	11.2µM*	i	27.2	-12.7%	5.17µM*	5.17µM*	4.1%	-21.9%
CC(=O)c1ccc(NC(=O)COC(=O)c2c3c(nc4ccccc24)/C(=C\c2cccs2)CCC3)cc1	-36.7%	1.78µM*	i	-51.4*	u	6.51µM*	u	1.46µM*	27.0%
COc1ccc(C2C(C#N)=C(N)N(Nc3ccccc3)C3=C2C(=O)CC(C)(C)C3)cc1C (centres undefined)	-1.5%	11.2µM*	i	u	-22.9%	20.6µM*	-24.8%	u	21.1%
